# Results published in PubChem BioAssay (NCATS).
# Inconclusive results are not listed. A call without a number means that no potency is given here. Activity calls are given as the source filed them. Unless noted, calls come from the whole dose curve; as a rule, active = well fitted curve in the direction sought with a large enough effect; inconclusive = small, poorly fitted or top-dose-only effect, or another doubt; inactive = no such curve, though single readings can be large; an effect the other way counts as inactive or inconclusive.
# Columns and labels:
# [1] = Validation of Assay for Modulators of Lamin A Splicing (AID 1459; active = well fitted curve in the direction sought with a large enough effect in the signal ratio; the % refers to the signal ratio;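 note: cells exposed to compound for two days before reading; ratio rise marks activators and ratio drop marks inhibitors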)
# In short: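 Dual-reporter HeLa S3 line (lamin A-EGFP minigene, DsRed2) treated with compounds 48 hrs, 0.5% DMSO final. Endpoint: EGFP/DsRed2 total intensity ratio from laser-scanning microplate cytometry.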
# [2] = target: DNA repair nuclease/redox regulator APEX1 (Homo sapiens) (UniProt P27695); experiment: qHTS Validation Assay for Inhibitors of the Human Apurinic/apyrimidinic Endonuclease 1 (APE1) (AID 1705; note: potency is the fitted concentration of half-maximal effect;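 for activity change, negative = inhibition: TAMRA fluorescence gain over two minutes as APE1 cuts a quenched THF abasic duplex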)
# DNA repair nuclease/redox regulator APEX1 (Homo sapiens), sequence (P27695 whole entry, looked up): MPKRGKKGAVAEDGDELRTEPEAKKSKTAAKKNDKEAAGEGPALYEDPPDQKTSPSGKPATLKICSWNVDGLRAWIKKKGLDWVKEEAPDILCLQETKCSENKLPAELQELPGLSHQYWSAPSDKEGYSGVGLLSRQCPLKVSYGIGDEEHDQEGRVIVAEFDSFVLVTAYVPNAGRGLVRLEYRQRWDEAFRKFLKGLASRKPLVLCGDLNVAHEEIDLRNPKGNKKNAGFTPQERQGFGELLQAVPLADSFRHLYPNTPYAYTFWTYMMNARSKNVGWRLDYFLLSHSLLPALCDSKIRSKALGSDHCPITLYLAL
# In short: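 Substrate: 50 nM final fluorophore/quencher THF-abasic duplex. Enzyme preincubated with compounds 15 min, RT. Progress derived from fluorescence difference, third minus first kinetic read.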
# [3] = Counterscreen for APE1 Inhibitors: Fluorescent Dye Displacement Validation Assay (AID 1707)
# In short: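 Loss of Thiazole Orange fluorescence marks promiscuous DNA binders. The dye (250 nM) is mixed with 50 nM abasic-site dsDNA in pH7.5 Tris buffer containing MgCl2, then compounds are added and emission is read once.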
# [4] = target: Endonuclease 4 (Escherichia coli (strain K12)) (UniProt P0A6C1); experiment: Counterscreen for APE1 Inhibitors: qHTS Validation Assay for Inhibitors of Endonuclease IV (AID 1708)
# In short: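 Enzyme (2 nM) + compound, 15 min RT; add 50 nM TAMRA/BHQ-2 THF-site dsDNA; kinetic read ex525/em598, 3 reads/60 s; activity = read 3 − read 1. Buffer Tris pH 7.5, 50 mM NaCl, 2 mM MgCl2, DTT, Tween-20.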
# [5] = qHTS for differential inhibitors of proliferation of Plasmodium falciparum line 3D7 (AID 1876); note: potency is the fitted concentration of half-maximal effect
# [6] = qHTS for differential inhibitors of proliferation of Plasmodium falciparum line Dd2 (AID 1882); conditions: Potency: Plasmodium falciparum Dd2 proliferation inhibition; note: nearly all actives have a fitted effect of over 65% in size; note: potency is the fitted concentration of half-maximal effect
# In short: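 SYBR Green DNA fluorescence (ex 485, em 535 nm) after overnight lysis quantifies parasite growth; compound exposure lasted 72 h at 37 C on infected red cells at 2.5% hematocrit, 0.3% parasitemia (final). Artemisinin 0.29 uM and vehicle wells define normalization.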
# [7] = target: Ferritin light chain (Equus caballus) (UniProt P02791); experiment: qHTS Validation Assay for Identification of Novel General Anesthetics (AID 2323)
# Ferritin light chain (Equus caballus), sequence (P02791 2-175 limits assumed): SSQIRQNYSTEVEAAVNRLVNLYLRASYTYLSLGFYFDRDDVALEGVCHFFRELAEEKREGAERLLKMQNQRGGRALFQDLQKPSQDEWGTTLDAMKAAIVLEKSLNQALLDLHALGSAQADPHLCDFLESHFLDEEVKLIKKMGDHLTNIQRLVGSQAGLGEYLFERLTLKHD
# In short: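 Normalized fluorescence response, scaled between free 1-AMA and 1-AMA/apoferritin complex, fitted to a four-parameter Hill equation for concentration-effect values. Binding mix: 10 uM horse-spleen apoferritin, 50% saturated 1-AMA in PBS; read 380/535 nm after 10 min.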
# [8] = target: ATP-dependent DNA helicase Q1 (Homo sapiens) (UniProt P46063); experiment: qHTS Validation Assay for Inhibitors of RecQ-Like Dna Helicase 1 (RECQ1) (AID 2353)
# ATP-dependent DNA helicase Q1 (Homo sapiens), sequence (P46063 whole entry, looked up): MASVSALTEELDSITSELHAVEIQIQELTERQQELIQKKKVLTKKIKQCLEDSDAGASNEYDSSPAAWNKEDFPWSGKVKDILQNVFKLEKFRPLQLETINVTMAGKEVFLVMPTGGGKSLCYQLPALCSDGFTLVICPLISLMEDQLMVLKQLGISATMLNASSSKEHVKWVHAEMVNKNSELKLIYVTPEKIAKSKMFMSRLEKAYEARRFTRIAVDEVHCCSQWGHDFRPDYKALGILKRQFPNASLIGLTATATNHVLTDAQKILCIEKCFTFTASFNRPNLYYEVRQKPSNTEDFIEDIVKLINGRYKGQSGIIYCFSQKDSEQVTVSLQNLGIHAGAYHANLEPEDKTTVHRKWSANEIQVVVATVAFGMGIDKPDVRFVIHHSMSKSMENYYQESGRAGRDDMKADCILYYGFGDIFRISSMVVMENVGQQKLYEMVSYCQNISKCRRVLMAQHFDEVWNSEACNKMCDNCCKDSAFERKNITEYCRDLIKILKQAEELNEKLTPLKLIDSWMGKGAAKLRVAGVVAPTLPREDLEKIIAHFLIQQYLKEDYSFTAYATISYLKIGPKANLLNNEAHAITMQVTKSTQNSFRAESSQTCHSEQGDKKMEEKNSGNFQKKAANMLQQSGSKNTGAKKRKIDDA
# In short: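 RECQ1T1 50 nM; forked duplex (20 bp + 30-nt ss tails) 200 nM, ATP 2 mM final; pH 8.0, 2 mM MgCl2, 2.5 ug/ml poly(dI-dC); 15 min compound preincubation; discontinuous kinetic read over 2 h at RT.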
# [9] = Validation screen for small molecules that induce DNA re-replication in MCF 10A normal breast cells (AID 463097); note: nearly all actives have a fitted effect of over 60% in size
# In short: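 Following 48 hr compound incubation (37 C, 5% CO2), MCF 10A cells receive Hoechst for 40 min at 37 C. Nuclei are then scanned (excitation 405 nm, emission 500-530 nm) for total fluorescence intensity.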
# [10] = Quantitative high throughput screen for delayed death inhibitors of the malarial parasite plastid, 96 hour incubation (AID 488745); note: nearly all actives have a fitted effect of over 70% in size; note: potency is the fitted concentration of half-maximal effect;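 for activity change, negative = inhibition: luciferase-expressing P. falciparum in erythrocytes at 2% hematocrit and 0.1% parasitemia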
# In short: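 Readout is firefly luciferase luminescence from an integrated reporter in P. falciparum; lower signal marks inhibited growth. Cultures at 2% hematocrit and 0.1% parasitemia were treated with compound across two generations (96 h, 37 C, 5% CO2).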
# [11] = Quantitative high throughput screen for delayed death inhibitors of the malarial parasite plastid, 48 hour incubation (AID 488752); note: nearly all actives have a fitted effect of over 65% in size
# In short: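 First, compound was pinned into RPMI 1640 medium containing 0.5% Albumax. Next, reporter-parasite-infected erythrocytes were added to 2% hematocrit and 0.1% parasitemia. After 48 h at 37 C under 5% CO2, luciferase detection reagent was added and luminescence read.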
# [12] = target: M-phase phosphoprotein 8 (Homo sapiens) (UniProt Q99549); experiment: qHTS Validation Assay for Inhibitors for MPP8 Chromodomain Interactions with Methylated Histone Tails (AID 488949); note: nearly all actives have a fitted effect of over 55% in size; note: potency is the fitted concentration of half-maximal effect;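 for activity change, negative = inhibition: 50 nM MPP8 with 50 nM peptide preformed then compounds added for 30 min; AlphaScreen signal from MPP8 chromodomain bound to biotinylated H3K9me3 peptide; top concentration of the series differs between compounds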
# M-phase phosphoprotein 8 (Homo sapiens), sequence (Q99549 whole entry, looked up): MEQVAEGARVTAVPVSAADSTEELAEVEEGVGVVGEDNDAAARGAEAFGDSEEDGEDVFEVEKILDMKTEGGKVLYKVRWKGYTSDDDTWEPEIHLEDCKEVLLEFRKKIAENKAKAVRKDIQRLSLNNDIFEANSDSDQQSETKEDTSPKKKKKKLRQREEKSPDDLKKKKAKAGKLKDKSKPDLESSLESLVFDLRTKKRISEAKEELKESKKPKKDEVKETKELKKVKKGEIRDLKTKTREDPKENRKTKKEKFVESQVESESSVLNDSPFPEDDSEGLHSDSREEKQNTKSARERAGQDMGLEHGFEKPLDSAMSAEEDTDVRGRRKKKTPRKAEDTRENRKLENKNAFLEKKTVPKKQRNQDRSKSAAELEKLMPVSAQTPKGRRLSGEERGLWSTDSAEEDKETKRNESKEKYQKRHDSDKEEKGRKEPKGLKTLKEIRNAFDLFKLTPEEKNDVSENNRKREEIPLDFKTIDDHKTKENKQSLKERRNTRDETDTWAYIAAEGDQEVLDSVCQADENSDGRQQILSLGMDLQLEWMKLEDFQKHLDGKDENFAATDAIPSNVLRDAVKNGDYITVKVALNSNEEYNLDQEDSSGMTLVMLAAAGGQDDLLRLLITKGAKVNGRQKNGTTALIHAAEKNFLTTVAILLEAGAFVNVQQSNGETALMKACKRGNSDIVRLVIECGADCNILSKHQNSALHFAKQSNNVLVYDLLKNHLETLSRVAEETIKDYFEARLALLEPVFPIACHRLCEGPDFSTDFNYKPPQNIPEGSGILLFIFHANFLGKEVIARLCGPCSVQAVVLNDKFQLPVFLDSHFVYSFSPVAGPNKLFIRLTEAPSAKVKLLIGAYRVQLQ
# In short: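 Chemiluminescent proximity assay: histidine-tag capture via nickel acceptor beads, biotin peptide via streptavidin donor beads. Protein and peptide each at 50 nM, pH 7.4, with 30 min incubations at room temperature for complex formation, compound exposure and bead binding.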
# [13] = target: Transient receptor potential cation channel subfamily V member 1 (Homo sapiens) (UniProt Q8NER1); experiment: HTS Assay for Compounds that Act as Enhancers of the Vanilloid Receptor 1 (AID 488979)
# Transient receptor potential cation channel subfamily V member 1 (Homo sapiens), sequence (Q8NER1 whole entry, looked up): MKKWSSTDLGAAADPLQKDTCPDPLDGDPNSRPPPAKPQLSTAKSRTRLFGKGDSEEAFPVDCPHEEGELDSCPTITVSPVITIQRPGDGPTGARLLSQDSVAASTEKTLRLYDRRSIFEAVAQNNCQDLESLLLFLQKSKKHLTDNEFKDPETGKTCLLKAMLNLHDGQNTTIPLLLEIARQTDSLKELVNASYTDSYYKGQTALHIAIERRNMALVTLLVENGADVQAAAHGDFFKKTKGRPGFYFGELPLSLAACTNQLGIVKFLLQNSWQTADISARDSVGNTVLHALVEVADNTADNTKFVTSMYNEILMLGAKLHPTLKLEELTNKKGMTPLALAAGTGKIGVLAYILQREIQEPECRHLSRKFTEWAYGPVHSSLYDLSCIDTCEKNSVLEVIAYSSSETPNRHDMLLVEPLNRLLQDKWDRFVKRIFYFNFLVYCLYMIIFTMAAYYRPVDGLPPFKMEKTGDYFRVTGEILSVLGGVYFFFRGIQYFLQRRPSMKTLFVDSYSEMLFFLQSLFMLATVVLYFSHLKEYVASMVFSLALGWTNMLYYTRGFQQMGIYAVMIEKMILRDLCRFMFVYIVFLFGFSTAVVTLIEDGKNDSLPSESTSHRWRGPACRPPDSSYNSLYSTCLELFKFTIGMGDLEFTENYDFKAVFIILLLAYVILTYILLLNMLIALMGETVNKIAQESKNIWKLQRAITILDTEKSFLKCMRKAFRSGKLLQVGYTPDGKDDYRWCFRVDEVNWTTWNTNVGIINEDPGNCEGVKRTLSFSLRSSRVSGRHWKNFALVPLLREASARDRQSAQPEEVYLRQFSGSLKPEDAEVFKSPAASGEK
# In short: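 TRPV1-expressing cells loaded with Fluo-8 calcium dye; compounds added and calcium influx read kinetically for 3 min (agonist phase), then capsaicin at EC20 added and read 2 min more for enhancement. Fluorescence ex 480/em 520 nm.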
# [14] = target: Thyrotropin receptor (Homo sapiens) (UniProt P16473); experiment: qHTS Assay for Antagonists of the Thyroid Stimulating Hormone Receptor (AID 488980)
# Thyrotropin receptor (Homo sapiens), sequence (P16473 whole entry, looked up): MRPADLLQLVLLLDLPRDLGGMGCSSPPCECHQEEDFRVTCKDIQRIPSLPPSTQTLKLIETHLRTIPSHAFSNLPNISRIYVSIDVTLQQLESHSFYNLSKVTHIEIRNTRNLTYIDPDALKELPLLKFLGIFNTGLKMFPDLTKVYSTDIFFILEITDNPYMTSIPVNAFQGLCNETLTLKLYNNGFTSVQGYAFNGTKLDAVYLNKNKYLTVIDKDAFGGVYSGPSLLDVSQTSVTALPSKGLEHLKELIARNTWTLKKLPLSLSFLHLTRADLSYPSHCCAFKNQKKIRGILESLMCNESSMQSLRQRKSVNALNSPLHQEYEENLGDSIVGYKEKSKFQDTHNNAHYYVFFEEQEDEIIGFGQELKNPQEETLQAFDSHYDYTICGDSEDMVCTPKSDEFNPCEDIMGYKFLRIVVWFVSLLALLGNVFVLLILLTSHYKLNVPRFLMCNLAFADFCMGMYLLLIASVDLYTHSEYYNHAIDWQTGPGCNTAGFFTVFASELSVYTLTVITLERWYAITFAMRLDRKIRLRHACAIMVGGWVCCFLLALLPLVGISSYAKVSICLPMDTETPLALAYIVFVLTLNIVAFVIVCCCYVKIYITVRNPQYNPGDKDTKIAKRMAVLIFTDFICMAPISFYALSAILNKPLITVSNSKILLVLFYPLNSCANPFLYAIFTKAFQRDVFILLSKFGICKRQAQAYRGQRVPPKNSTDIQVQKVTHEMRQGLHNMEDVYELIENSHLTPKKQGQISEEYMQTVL
# In short: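 Inhibition of TSH-stimulated cAMP accumulation was quantified by homogeneous time-resolved FRET in TSHR-transfected HEK293 cells. Agonist: TSH, 4 nM final (EC80).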
# [15] = target: Thyrotropin-releasing hormone receptor (Homo sapiens) (UniProt P34981); experiment: qHTS for Small Molecule Agonists and Allosteric Enhancers of Human TRH Receptor: Validation Screen for Agonists (AID 493127;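 active = calcium activation more than 3 SD above the typical response in the agonist read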;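 note: intracellular calcium rise by fluo-8 fluorescence before TRH EC20 addition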); conditions: TRH receptor agonist cell assay; at 2 µM; stronger effect = higher value
# Thyrotropin-releasing hormone receptor (Homo sapiens), sequence (P34981 whole entry, looked up): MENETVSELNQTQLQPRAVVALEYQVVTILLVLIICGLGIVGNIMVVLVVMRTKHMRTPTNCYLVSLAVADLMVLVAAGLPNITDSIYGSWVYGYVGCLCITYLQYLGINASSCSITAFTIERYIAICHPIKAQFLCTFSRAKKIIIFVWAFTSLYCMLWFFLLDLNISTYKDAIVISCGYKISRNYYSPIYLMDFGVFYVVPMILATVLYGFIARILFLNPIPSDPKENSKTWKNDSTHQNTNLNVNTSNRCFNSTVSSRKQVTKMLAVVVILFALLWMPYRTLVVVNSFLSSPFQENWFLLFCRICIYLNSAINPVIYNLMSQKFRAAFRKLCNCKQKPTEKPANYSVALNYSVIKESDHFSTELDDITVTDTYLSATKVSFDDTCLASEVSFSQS
# In short: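 Compounds are added by online pintool to dye-loaded TRHR cells while fluorescence is recorded every second. A rise in calcium signal during the agonist read marks activation; a later 10 nM TRH addition (EC20) serves the separate enhancer mode.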
# [16] = target: Galactokinase (Homo sapiens) (UniProt P51570); experiment: qHTS Validation Assay for Inhibitors of Human Galactokinase (GALK) (AID 493189)
# Galactokinase (Homo sapiens), sequence (P51570 whole entry, looked up): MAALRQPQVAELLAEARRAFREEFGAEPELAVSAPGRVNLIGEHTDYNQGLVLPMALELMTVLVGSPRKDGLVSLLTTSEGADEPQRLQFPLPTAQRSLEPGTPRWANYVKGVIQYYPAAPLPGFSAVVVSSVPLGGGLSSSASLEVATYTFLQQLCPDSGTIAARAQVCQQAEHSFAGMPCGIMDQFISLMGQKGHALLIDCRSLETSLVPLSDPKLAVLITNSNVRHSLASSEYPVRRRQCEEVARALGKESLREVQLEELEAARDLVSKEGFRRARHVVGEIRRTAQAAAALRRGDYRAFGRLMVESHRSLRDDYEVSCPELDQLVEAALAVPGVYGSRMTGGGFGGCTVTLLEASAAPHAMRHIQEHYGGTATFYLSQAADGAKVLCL
# In short: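 Enzyme activity is inferred from ATP consumption: human GALK phosphorylates galactose (100 uM) using 35 uM ATP for 1 h at room temperature, and luciferase-based Kinase-Glo Plus reports unconsumed ATP.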
# [17] = target: Voltage-gated inwardly rectifying potassium channel KCNH2 (Homo sapiens) (UniProt Q12809); experiment: qHTS Assay for Small Molecule Inhibitors of the Human hERG Channel Activity (AID 588834);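 note: top concentration of the series differs between compounds; lower thallium flux fluorescence means stronger hERG block; nearly all actives have a fitted effect of over 50% in size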
# In short: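 Homogeneous FluxOR thallium flux assay using hERG-expressing U2OS cells (BacMam). Compound treatment about 10 minutes preceded stimulation; reduced fluorescence taken as channel block.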
# [18] = qHTS Assay for Lipid Storage Modulators (AID 1519; calls by dose curve); conditions: Drosophila S3 cells, BODIPY lipid droplet/cell ratio, laser cytometry, cells loaded with oleic acid; for activity change, negative = inhibition: at 57.5 µM (top of the series)
# In short: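 Cells seeded at 5,000 per well were treated with compounds over a concentration series and loaded with oleic acid (400 uM, as added). Lipid droplet fluorescence (488 nm excitation, 500-530 nm channel) was read by laser-scanning cytometry and normalized to 20 uM Triacsin C.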
# [19] = qHTS drug screen for cell cycle checkpoint inhibitors in PARPi-resistant BRCA-mutant ovarian cancer cell lines. (AID 1963452; calls by dose curve); conditions: PEO1/OlaR viability, CellTiter-Glo luminescence, 96 h, stronger effect = lower value
# In short: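 PEO1, PEO4 and PEO1/OlaR ovarian cancer cells, 600 per well, exposed 96 h at 37C to a dilution series. Viability read by CellTiter-Glo luminescence, normalized to DMSO and empty wells; activity summarized as Z-AUC.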
# [20] = qHTS assay to identify inhibitors of the type 1 interferon - major histocompatibility complex class I in skeletal muscle: Counter screen cell viability and HiBit confirmation (AID 1347412); conditions: iHSKM muscle cells + IFN-b, HiBiT or CellTiter-Glo, 24 h, at 45.9 µM (top of the series); note: nearly all actives have a fitted effect of over 60% in size
# In short: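 Human myoblast knock-in line, 4.0 ng/ml IFN-beta stimulation, 24 h compound treatment. Endpoints: HiBiT lytic luminescence (HLA-B level) and CellTiter Glo (ATP). Dosing 12 concentrations, 3-fold steps, 46 uM highest final.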
# [21] = measured here: cell count channel max response
# [22] = measured here: lipid channel max response
# [23] = measured here: PEO1 parental Z-AUC
structure (smiles),measurement,setting,value
N[C@H](Cc1ccc(O)c(O)c1)C(=O)O,outcome,[1],inactive
same,Potency,[2],10 µM (active)
same,Potency,[3],inactive
same,outcome,[4],inactive
same,Potency,[5],inactive
same,Potency,[6],inactive
same,outcome,[7],inactive
same,Potency,[8],inactive
same,outcome,[9],inactive
same,Potency,[10],inactive
same,Potency,[11],inactive
same,Potency,[12],17.8 µM (active)
same,outcome,[13],inactive
same,outcome,[14],inactive
same,activation,[15],0.688% (inactive)
same,outcome,[16],inactive
same,Potency,[17],inactive
N=C(N)SCCc1cccc(CCSC(=N)N)c1,outcome,[1],inactive
same,"activity change, negative = inhibition",[18],1.43% (inactive)
same,max response,[18]; [21],-17.4%
same,max response,[18]; [22],-13.1%
same,Potency,[2],inactive
same,Potency,[3],inactive
same,outcome,[4],inactive
same,Potency,[5],3.16 µM (active)
same,Potency,[6],7.08 µM (active)
same,outcome,[7],inactive
same,Potency,[8],inactive
same,outcome,[9],inactive
same,Potency,[10],13.1 µM (active)
same,Potency,[12],inactive
same,outcome,[13],inactive
same,outcome,[14],inactive
same,activation,[15],0.562% (inactive)
same,outcome,[16],inactive
CC(=O)[C@@]1(O)CC[C@H]2C3CCC4=CC(=O)CC[C@]4(C)C3CC[C@@]21C (some centres undefined),outcome,[1],inactive
same,"activity change, negative = inhibition",[18],1.08% (inactive)
same,max response,[18]; [21],-12.2%
same,max response,[18]; [22],-12.4%
same,Potency,[2],inactive
same,Potency,[3],inactive
same,Potency,[6],inactive
same,outcome,[7],inactive
same,Potency,[8],inactive
same,outcome,[9],inactive
same,Potency,[10],inactive
same,Potency,[11],inactive
same,Potency,[12],inactive
same,outcome,[13],inactive
same,outcome,[14],inactive
same,activation,[15],1.5% (inactive)
same,outcome,[16],inactive
same,Potency,[17],inactive
Cn1cc(-c2ccc(-c3cncc(Cl)c3N3CCC4(CCNC4=O)CC3)cc2)cn1,Z-AUC,[19],-1.1 (inactive)
same,Z-AUC,[19]; [23],-0.614
same,Z-AUC,[19]; measured here: PEO4 Z-AUC,-1.18
same,"activity change, negative = inhibition",[20]; Viability,-3.23% (inactive)
NCC1OC(O[C@@H]2[C@H](O)[C@@H](OC3C(O)C(N)CC(N)C3OC3OC(CO)C(O)C(O)C3N)O[C@@H]2CO)C(N)C(O)C1O (some centres undefined),outcome,[1],inactive
same,"activity change, negative = inhibition",[18],1.08% (inactive)
same,max response,[18]; [21],-5.44%
same,max response,[18]; [22],-4.61%
same,Potency,[2],inactive
same,Potency,[3],inactive
same,outcome,[4],inactive
same,Potency,[5],inactive
same,Potency,[6],inactive
same,outcome,[7],inactive
same,Potency,[8],inactive
same,outcome,[9],inactive
same,Potency,[10],inactive
same,Potency,[11],inactive
same,Potency,[12],inactive
same,outcome,[13],inactive
same,outcome,[14],inactive
same,activation,[15],1.44% (inactive)
same,outcome,[16],inactive
same,Potency,[17],inactive
NC(=O)c1cccc2c(NC(CN3CCC3)c3ccc(Cl)c(C(F)(F)F)c3)ncnc12 (centres undefined),Z-AUC,[19],0.286 (inactive)
same,Z-AUC,[19]; [23],0.149
same,Z-AUC,[19]; measured here: PEO4 Z-AUC,0.205
same,"activity change, negative = inhibition",[20]; HiBiT,-0.923% (inactive)
CC(N)=NCCCC(N)C(=O)O (centres undefined),outcome,[1],inactive
same,Potency,[2],inactive
same,Potency,[3],inactive
same,outcome,[4],inactive
same,Potency,[5],inactive
same,Potency,[6],inactive
same,outcome,[7],inactive
same,Potency,[8],inactive
same,outcome,[9],inactive
same,Potency,[10],inactive
same,Potency,[11],inactive
same,Potency,[12],inactive
same,outcome,[13],inactive
same,outcome,[14],inactive
same,activation,[15],0.938% (inactive)
same,outcome,[16],inactive
same,Potency,[17],inactive
O=C(O)CC[C@H](NC(=O)c1ccccc1C(=O)O)C(=O)O,outcome,[1],inactive
same,"activity change, negative = inhibition",[18],-0.627% (inactive)
same,max response,[18]; [21],34.2%
same,max response,[18]; [22],31.2%
same,Potency,[2],inactive
same,Potency,[3],inactive
same,outcome,[4],inactive
same,Potency,[5],inactive
same,Potency,[6],inactive
same,outcome,[7],inactive
same,Potency,[8],inactive
same,outcome,[9],inactive
same,Potency,[10],inactive
same,Potency,[11],inactive
same,Potency,[12],inactive
same,outcome,[13],inactive
same,outcome,[14],inactive
same,activation,[15],0.188% (inactive)
same,outcome,[16],inactive
same,Potency,[17],inactive
NC(=NCCC[C@H](N)C(=O)O)NO,outcome,[1],inactive
same,Potency,[2],inactive
same,Potency,[3],inactive
same,outcome,[4],inactive
same,Potency,[5],inactive
same,Potency,[6],inactive
same,outcome,[7],inactive
same,Potency,[8],inactive
same,outcome,[9],inactive
same,Potency,[10],inactive
same,Potency,[11],inactive
same,Potency,[12],inactive
same,outcome,[13],inactive
same,outcome,[14],inactive
same,activation,[15],0.812% (inactive)
same,outcome,[16],inactive
same,Potency,[17],inactive
COc1cc(C(N)=O)ccc1NC(=O)[C@@H]1N[C@@H](CC(C)(C)C)[C@@]2(C(=O)Nc3cc(Cl)ccc32)[C@H]1c1cccc(Cl)c1F,Z-AUC,[19],-0.18 (inactive)
same,Z-AUC,[19]; [23],-0.499
same,Z-AUC,[19]; measured here: PEO4 Z-AUC,-0.498
same,"activity change, negative = inhibition",[20]; Viability,-16.3% (inactive)
COc1c2c(nc3ccccc13)OC(C(C)(O)CO)C2 (centres undefined),outcome,[1],inactive
same,"activity change, negative = inhibition",[18],1.22% (inactive)
same,max response,[18]; [21],-18%
same,max response,[18]; [22],-12.2%
same,Potency,[2],inactive
same,Potency,[3],inactive
same,outcome,[4],inactive
same,Potency,[5],inactive
same,Potency,[6],inactive
same,outcome,[7],inactive
same,Potency,[8],inactive
same,outcome,[9],inactive
same,Potency,[10],inactive
same,Potency,[11],inactive
same,Potency,[12],inactive
same,outcome,[13],inactive
same,outcome,[14],inactive
same,activation,[15],0.812% (inactive)
same,outcome,[16],inactive
same,Potency,[17],inactive
